Bioassay records deposited in PubChem BioAssay by Sanford-Burnham Center for Chemical Genomics.
Sampled rows, rich in hits. Any-hit rate of the full collection: about 4%.
TWEAK Fn14 block: inhibitors of TWEAK-Fn14 interaction signaling; TWEAK-stimulated Fn14 reporter cells, luciferase luminescence, 8 h; inhibition, % at 10 µM; 360,000 tested, 2% active; in the data active = inhibition above about 50%
Peg3 prom inh: inhibitors of Peg3 promoter | AID 588405 | inhibition, % at 20 µM | 360,000 tested, 1.7% active | HeLa PEG-Prom luciferase reporter, luminescence, overnight;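 active = inhibition of at least 50% at 20 µM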
KKLEB cytotox: counter-screen for CF NF-kB inhibitors: cytotoxicity | KKLEB CF airway cells viability, ATPlite luminescence, overnight; stronger effect = lower value; cells stimulated with P. aeruginosa culture filtrate | activity change (cytotoxicity), % at 5 µM | 360,000 tested, 0.36% active;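 active = corrected activity change at or below -50% at 5 µM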
HIF-2a inh: HIF-2a inhibition | inhibition, % at 18.8 µM | 360,000 tested, 0.72% active | 786-0 RCC cells HIF-2a reporter, luciferase luminescence, overnight;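 active = inhibition of the luminescence signal of 40% or more relative to plate controls, in a single-dose primary screen at 18.75 µM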
CF NFkB block: cystic fibrosis NF-kB activation inhibition | inhibition, % at 5 µM | 360,000 tested, 0.86% active | KKLEB NF-kB-GFP reporter, PAF-induced, GFP fluorescence overnight | AID 588850;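 active = at least 50% inhibition at 5 µM, scaled per plate between neutral and stimulator controls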;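 note: PAF is a Pseudomonas aeruginosa culture filtrate used as stimulus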
TROY signal inh: inhibitors of TROY-dependent NF-kB signaling; Q293 LMP1-TROYcd NF-kB luciferase reporter, 4 h; 360,000 tested, 0.98% active; AID 1347056; inhibition, % at 10 µM;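 active = compounds whose plate-normalised and pattern-corrected inhibition of the luciferase reporter signal at the single screening dose is 50% or more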
CF NFkB conf: confirmation of cystic fibrosis induced NF-kB inhibitors; shares compounds with CF NFkB block; KKLEB CF airway cells, PAF-induced NF-kB-GFP fluorescence, overnight; inhibition, % at 5 µM; 1,300 tested, 64% active; AID 602472; in the data active = inhibition above about 40%;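 note: stimulus PAF is a Pseudomonas aeruginosa filtrate and not platelet activating factor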
Numbers stand for hits; n = inactive; x = no result shown; ! = a repeat was not active.

SMILES	TWEAK Fn14 block	Peg3 prom inh	KKLEB cytotox	HIF-2a inh	CF NFkB block	TROY signal inh	CF NFkB conf
O=C(NC(=S)Nc1cccc2[nH]ncc12)c1ccccc1	n	n	n	n	62.0	n	n
CCCCn1c(C)nc2cc(S(=O)(=O)N3CCOCC3)ccc21	n	n	n	n	n	n	x
COc1cc(SC)ccc1C(=O)Nc1ccc(C)cc1	n	n	n	n	n	n	x
O=C(NCc1cccnc1)c1ccc(Cn2c(=S)[nH]c3ccc(Br)cc3c2=O)cc1	n	n	n	n	52	n	n
CCC(=O)OC1(C(=O)CCl)[C@@H](C)C[C@H]2[C@@H]3CCC4=CC(=O)C=C[C@]4(C)[C@@]3(F)[C@@H](O)C[C@@]21C (stereo partly drawn)	n	n	n	n	75.5	n	n
Nc1cc2c(cc1Br)-c1ccccc1C2=NO	n	n	n	n	50.2	n	60.9
Cc1ccc([N+](=O)[O-])c(OCCCN2C(=O)NC(C)(C)C2=O)c1	n	n	n	n	n	n	x
COc1ccc(CCN(C)C(=O)c2cc(-c3ccccc3)nc3ccc(C)cc23)cc1OC	n	n	n	n	n	n	x
Cc1ccccc1S(=O)(=O)Cc1ccc(C(=O)N2CCN(c3cccc(C)c3C)CC2)o1	n	69.9	n	n	68.2	n	63.4
CCOC(=O)C(C)Sc1nc2c(c(=O)[nH]c(=O)n2C)n1CCc1ccccc1 (stereo not drawn)	n	n	n	n	n	n	x
O=C(NCc1nc(-c2ccc(C(F)(F)F)cc2)no1)Nc1cc(Cl)cc(Cl)c1	n	51.6	n	n	54.6	n	49.6
COc1cc2c(cc1OC)/C(=C/c1ccc(Br)cc1)C(=O)OC2	n	n	n	n	n	n	x
c1ccc(COc2ccc(-c3cc4nc(NCCOc5ccccc5)ccn4n3)cc2)cc1	n	n	n	n	n	n	x
COc1cccc(-c2nnc3sc(C4CCCCC4)nn23)c1	64	n	n	n	86	52	96
COc1ccc(Nc2nc(-c3cccs3)nc3ccccc23)cc1S(=O)(=O)N1CCOCC1	97.3	55.4	n	n	90.3	n	102.8
Nc1ccc2nc(-c3ccccc3)c(-c3ccccc3)nc2c1	n	n	n	n	66.7	n	n
CNc1ccc2ncc(-c3ccc(OC)c(OC)c3)n2n1	83	n	n	n	76	57	104
CC1C(=O)N2CCCc3cc(S(=O)(=O)N4CCN(c5ccc(F)cc5)CC4)cc1c32 (stereo not drawn)	n	n	n	n	n	n	x
CCCCn1c(N)c(-c2nc3ccccc3s2)c2c([N+](=O)[O-])nn(C)c(=O)c21	n	n	n	n	n	n	x
COc1ccc(N(CCCN2C(=O)c3cccc4cccc(c34)C2=O)C(=O)c2ccncc2)cc1	n	n	n	n	50.1	n	45.3
O=C1NC(=S)N/C1=C/c1cccnc1	53.4	n	n	n	51.5	n	46.5
CC(=O)Nc1ccc(C(=O)NNC(=O)C2C3CCCCC32)cc1 (stereo not drawn)	n	n	n	n	n	n	x
COc1ccc(CCNC(=O)Cc2ccccc2)cc1OC	n	n	n	n	n	n	x
O=[N+]([O-])c1ccc(Cl)cc1NCCCN1CCOCC1	n	n	n	n	n	n	x
CCN(CC)c1ccc(/C=N\N2CCN(Cc3ccc(C)cc3)CC2)cc1	n	n	n	n	n	n	x
SMILES	TWEAK Fn14 block	Peg3 prom inh	KKLEB cytotox	HIF-2a inh	CF NFkB block	TROY signal inh	CF NFkB conf
Cc1ccccc1-n1c(CSC(=N)N)nc2ccccc2c1=O	n	n	n	n	n	n	x
Cc1ccc(S(=O)(=O)N2[C@@H](c3ccc(C(C)(C)C)cc3)C(C(=O)O)=CC[C@H]2c2ccc(C(C)C)cc2)cc1	94.4	n	n	n	62.3	86.8	53.0
Cc1ccc(NS(=O)(=O)c2ccc(-c3cnc(C4CC4)o3)cc2)c(C)c1	n	n	n	n	65	n	65
C[C@H]1CCC[C@]2(C)C[C@H]3OC(=O)C(CN4CCCCCC4)[C@H]3C=C12 (stereo partly drawn)	72.7	n	n	n	74.2	n	n
O=C(NCCN1CCN(c2ccccc2)CC1)c1cccc(Br)c1	n	n	n	n	52.3	n	52.9
O=C(Nc1cccc(F)c1)c1ccc(Cn2cc([N+](=O)[O-])cn2)o1	n	n	n	n	n	n	x
CC(C)C[C@H]1CNC(=S)N1C[C@H]1CCCN1C[C@H](Cc1ccccc1)N1C[C@H](Cc2ccc(O)cc2)N(CC2CCCCCC2)C1=S	n	99	n	n	61	n	44
CCOc1ccccc1N1CCN(c2nc3ccccc3nc2C(C#N)C(=O)OC)CC1 (stereo not drawn)	n	n	n	n	90	n	47
COc1ccc(NC(=O)Cn2ncn3nc(-c4ccc(OC)cc4)cc3c2=O)cc1	n	n	n	n	54.0	n	54.8
COc1cccc(-c2c(C(=O)N/N=C/c3sccc3C)nnn2-c2nonc2N)c1	n	n	n	n	50.2	n	n
CCOC(=O)C1=C(CC)Nc2ccccc2N=C1NC(=O)c1oc2ccccc2c1C	n	64.4	n	n	76.2	n	94.8
O=C(COc1ccc2ccccc2c1)N1CCN(C(=O)c2ccc([N+](=O)[O-])cc2)CC1	n	n	n	n	n	n	x
CCN(CC)CCN(C(=O)CCS(=O)(=O)c1ccccc1)c1nc2c(C)cc(C)cc2s1	n	57.5	n	n	73.4	n	69.8
O=C(CN1CCN(S(=O)(=O)c2cccc(Br)c2)CC1)NCCc1cccs1	n	n	n	n	n	n	x
COc1ccc(-c2csc(NC(=O)CSc3nc(C)cs3)n2)cc1	n	n	n	n	n	n	x
CCOC(=O)c1ccc(N2C(=O)C(CC(=O)NC)N(CCc3ccc(OC)c(OC)c3)C2=S)cc1 (stereo not drawn)	n	n	n	n	n	n	x
CCOC(=O)C1=C(CC)Nc2ccccc2N/C1=N\S(=O)(=O)c1ccc(C(=O)OCC)cc1	n	n	n	n	n	n	x
Cc1cn(-c2cc(C(=O)Nc3ccc(C)c(NC(=O)C(=O)c4c[nH]c5ccccc45)c3)cc(C(F)(F)F)c2)cn1	52.1!	n	n	n	50.2!	n	n
CCOC(=O)c1cc(NC(=O)Nc2cc(C)ccn2)c(C)nc1C	n	n	n	n	n	n	x
O=C(Nc1ccc(Cl)cc1C(=O)NCCN1CCOCC1)c1ccc(Cl)cc1Cl	n	n	n	n	n	n	x
Cc1ccc(-c2ccc(CN3C(C(C)C)C(=O)N(Cc4cn(Cc5ccco5)nn4)CCS3(=O)=O)cc2)cc1 (stereo not drawn)	n	56	n	n	69	n	n
C[C@]12C[C@H](O)[C@H]3[C@@H](CCC4=CC(=O)CC[C@@]43C)[C@@H]1CC[C@@H]2C(=O)CO	n	n	n	n	n	n	x
O=C(CSc1nnnn1-c1ccccc1)NC(=O)Nc1ccc2c(c1)OCCO2	n	n	n	n	n	n	x
COC(=O)/C(=C\c1cc(OC)c(OC)c(OC)c1)c1nc2ccccc2[nH]1	n	n	n	n	n	n	x
COc1ccc(CNC(=O)N2CCN(c3ccc(F)cc3)CC2)cc1	n	n	n	n	n	n	x
